What all share (details): concentration: 10 µM; 24 h
In experiment [1] the test system is HCC1569. As to the kind of experiment: cell number relative to DMSO (% of DMSO); higher = more cells (less growth inhibition / toxicity). In short, it runs like this:
(§1)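 For HCC1569 and TDF cells, compounds at 10 µM were applied for 24 h at 37 °C in triplicate in 384-well plates. Cells were fixed in 3.7% formaldehyde, stained for H1.0 and with DAPI, and imaged at ×10 over six fields per well. The endpoint, H1.0 nuclear intensity or cell number, is shown as percent of the plate control using the median of replicates. Positional effects were smoothed for HCC1569 only.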

Experiment [2] concerns TDF. Described as above. The procedure, abridged:
as §1

Experiment [3] concerns TDF. Description: H1.0 immunofluorescence intensity relative to DMSO (% of DMSO); higher = stronger H1.0 induction, active = 120 or more. In short, it runs like this:
as §1

The subject of experiment [4] is HCC1569. As to the kind of experiment: H1.0 immunofluorescence intensity relative to DMSO (% of DMSO); higher = stronger H1.0 induction, active = 140 or more. In short, it runs like this:
as §1
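Wherever H1.0 immunofluorescence intensity relative to DMSO is given: TDF is a line of transformed human dermal fibroblasts of mesenchymal origin.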
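Wherever cell number relative to DMSO is given: TDF denotes transformed human dermal fibroblasts of mesenchymal origin.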

On to `CC(C)(C)NCC(O)c1ccccc1Cl.Cl` (configuration not stated) [Tulobuterol hydrochloride], for which the cell number amounted to 101 in the experiment with HCC1569 [1] and 110 with TDF [2]. Further, the H1.0 immunofluorescence intensity is 89.1 (inactive) with TDF [3] and 96.4 (inactive) in the experiment with HCC1569 [4].
The matching figures for `CCC1(c2ccc(N)cc2)CCC(=O)NC1=O` (racemic): 98.8, 109, 85.7 (inactive) and 89.1 (inactive).
Turning to `COC(=O)CC(O)(CCC(C)(C)O)C(=O)OC1C(OC)=CC23CCCN2CCc2cc4c(cc2C13)OCO4` (configuration not stated) [Harringtonine], the figures for the cell number in the experiment with HCC1569 [1] and in the experiment on TDF [2] were 56.5 and 29.9, respectively. Further, the H1.0 immunofluorescence intensity with TDF [3] was 107 (inactive); with HCC1569 [4], 90 (inactive).
As for `CCCCCC=CCC=CCC=CC=CC(CCCC(=O)O)OO` (configuration not stated), the cell number in the experiment with HCC1569 [1] worked out at 101; in the experiment with TDF [2] it was 100. The values for the H1.0 immunofluorescence intensity in the experiment on TDF [3] and in the experiment on HCC1569 [4] were 98.5 (inactive) and 106 (inactive), respectively.
On to `O=c1[nH]c2ccccc2n1C1CCN(Cc2ccc(-c3nc4cc5[nH]cnc5cc4nc3-c3ccccc3)cc2)CC1` [Akt Inhibitor VIII, Isozyme-Selective, Akti-1/2], for which the figures for the cell number in the experiment with HCC1569 [1] and in the experiment on TDF [2] were 75.9 and 81.2, respectively. Moreover, the figures for the H1.0 immunofluorescence intensity with TDF [3] and in the experiment on HCC1569 [4] were 105 (inactive) and 131 (inactive), respectively.
Turning to `CC(C)=CCCC1(C)C=Cc2c(O)c3c(c(CC=C(C)C)c2O1)OC12C(=CC4CC1C(C)(C)OC2(CC=C(C)C(=O)O)C4=O)C3=O` (configuration not stated) [Gambogic acid], the cell number with HCC1569 [1] is 14.1; in the experiment with TDF [2], 10.6. In addition, the H1.0 immunofluorescence intensity is 148 (active) in the experiment with TDF [3] and 58.8 (inactive) in the experiment with HCC1569 [4].
The like results for `CCn1cnc2c(Nc3cccc(Cl)c3)nc(NC3CCCCC3N)nc21` (configuration not stated) were, in that order, 54, 13.5, 141 (active) and 134 (inactive).
The like results for `CC1CC2CCC(O2)C(C)C(=O)OC(C)CC2CCC(O2)C(C)C(=O)OC(C)CC2CCC(O2)C(C)C(=O)OC(C)CC2CCC(O2)C(C)C(=O)O1` (configuration not stated) [Nonactin] were, in that order, 60.4, 50.1, 118 (inactive) and 148 (active).

Source of the values: the supplement of paper PMC7156485.
